# Assay outcomes (PubChem BioAssay)
# An excerpt weighted towards active compounds, which were near 11% of everything screened.
# 3T3 cytotox: kills NIH 3T3 cells. Potency, µM (top dose mostly 96.7 µM), inactives show top-dose activity change, negative = cytotoxicity, usual class: inhibitors. 4.3% of 94,000 active. AID 1345082. NIH 3T3 viability, CellTiter-Glo ATP luminescence, 48-72 h; also: nearly all actives have a fitted effect of over 55% in size
#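 First NIH 3T3 cells are plated at 400 cells/well; next compound is pinned in; then plates incubate 48 or 72 hr at 37 °C; finally CellTiter-Glo is added and luminescence read after 10 min.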
# NPR1 antag: antagonists of human natriuretic peptide receptor Npr1 | P16066 | HEK293 hNpr1 GloSensor cGMP, ANP-stimulated luminescence | Potency, µM (highest dose often 46.3 µM), without a hit: at the top dose activity change, negative = inhibition, hits mostly inhibitors | 1.6% of 76,000 active | AID 1347048; calls by dose curve; also: nearly all actives have a fitted effect of over 60% in size
# Target sequence (P16066 whole entry, looked up): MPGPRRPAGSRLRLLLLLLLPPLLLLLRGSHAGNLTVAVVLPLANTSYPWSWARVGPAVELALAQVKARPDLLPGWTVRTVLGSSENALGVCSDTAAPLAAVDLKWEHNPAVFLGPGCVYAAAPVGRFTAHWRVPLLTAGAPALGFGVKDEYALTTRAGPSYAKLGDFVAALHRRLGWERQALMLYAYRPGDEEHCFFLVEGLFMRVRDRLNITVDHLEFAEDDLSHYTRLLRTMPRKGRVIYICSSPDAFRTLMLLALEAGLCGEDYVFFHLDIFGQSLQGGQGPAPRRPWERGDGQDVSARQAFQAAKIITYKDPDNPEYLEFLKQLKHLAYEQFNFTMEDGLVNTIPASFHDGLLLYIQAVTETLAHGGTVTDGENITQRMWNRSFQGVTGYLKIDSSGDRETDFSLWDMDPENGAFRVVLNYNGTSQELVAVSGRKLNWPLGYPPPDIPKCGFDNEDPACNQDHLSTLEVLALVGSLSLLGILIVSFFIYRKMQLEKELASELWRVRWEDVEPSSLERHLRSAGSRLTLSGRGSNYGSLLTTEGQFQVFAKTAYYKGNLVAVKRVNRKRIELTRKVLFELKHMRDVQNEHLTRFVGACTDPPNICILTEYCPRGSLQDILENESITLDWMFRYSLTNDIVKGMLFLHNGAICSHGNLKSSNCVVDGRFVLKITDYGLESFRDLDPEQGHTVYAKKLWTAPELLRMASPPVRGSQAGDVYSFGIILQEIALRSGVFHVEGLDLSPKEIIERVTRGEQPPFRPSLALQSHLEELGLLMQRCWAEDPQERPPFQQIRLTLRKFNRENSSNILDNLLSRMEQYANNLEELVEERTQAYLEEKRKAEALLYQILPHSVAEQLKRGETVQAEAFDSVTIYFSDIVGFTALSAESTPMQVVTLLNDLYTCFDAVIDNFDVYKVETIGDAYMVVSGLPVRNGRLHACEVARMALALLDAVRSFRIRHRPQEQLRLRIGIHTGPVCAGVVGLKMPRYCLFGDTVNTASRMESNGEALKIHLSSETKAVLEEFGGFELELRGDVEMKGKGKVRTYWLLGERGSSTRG
#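 HEK293 cells stably expressing human Npr1 and cGMP GloSensor pGS-40F, loaded 2 h with 2% GloSensor reagent, given compound 30 min at room temperature. Luminescence read before and 20 min after 0.1 nM hNppA.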
# HEK cytotox: HEK 293 cell cytotoxicity; HEK 293 viability, ATP luminescence (CellTiter-Glo), 48-72 h; Potency, µM (doses to about 115 µM), inactives show at the top dose activity change, negative = cytotoxicity, hits mostly inhibitors; 6.6% of 94,000 active; AID 1345083; also: nearly all actives have a fitted effect of over 60% in size
#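 HEK 293 seeded at 250 cells/well receive compound via pintool. After 48 or 72 hr at 37 degree Celsius, 5% CO2 and 95% humidity, CellTiter-Glo is dispensed and luminescence read following 10 min at room temperature.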
# FLuc inh: inhibitors of firefly (Photinus pyralis) luciferase; P08659; purified P. pyralis luciferase, luminescence, biochemical; Potency, µM (series often up to 115 µM), usual class: inhibitors; 2.5% of 76,000 active; also: nearly all actives have a fitted effect of over 65% in size
#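 Biochemical qHTS: compound (6-point titration) added to 10uM D-luciferin plus 10uM ATP in Tris acetate pH 7.5 buffer with Mg, Tween-20 and BSA, then purified enzyme at 10nM; light output imaged.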
# Starred values were filed as active, the others as inactive; i = inactive; ? = inconclusive; · = not tested or not shown; [ ] = dose if it differs, or a comment. Unless noted, calls follow the shape of the dose curve; as a rule, active = well fitted curve in the direction sought with a large enough effect; inconclusive = small, poorly fitted or top-dose-only effect, or another doubt; inactive = no such curve, though single readings can be large; an effect the other way counts as inactive or inconclusive. % is scaled to controls: 0 for no effect and ±100 for the full control effect; potency is read from the fitted curve at half-maximal effect.
SMILES,3T3 cytotox,NPR1 antag,HEK cytotox,FLuc inh
Cn1ccnc1C(=O)N1CCC(N2C(=O)C3(CCCCC3)C2c2ccncc2)CC1 (centres undefined),-4%,2%,i,i
COCCN1C(=O)c2ccccc2C(C(=O)NCCCc2ccccc2)C12CCCC2 (centres undefined),-13%,-4%,?,i
CCN(CC)CC[C@H]1CN(C(=O)NC(C)C)CC[C@H]1CC(=O)O,0%[138 µM],4%[70.6 µM],i,i
OC1CN(Cc2ccccc2)CCN(c2nc(-c3ccccc3)no2)C1 (centres undefined),-10%,?,?,40µM*
O=C(Nc1ccc(Cl)cc1)N1CCN(c2nccc(Nc3ccccc3F)n2)CC1,?,·,28µM*,·
COc1ccccc1C(=O)N1CCCN(c2cc(-c3ccc(Br)cc3)[nH]n2)CC1,?,?,40µM*,i
COc1ccc(Nc2ccnc(N3CCC(C(=O)NCC(F)(F)F)CC3)n2)cc1,?,·,79µM*,·
C=CCNC(=O)[C@@H]1Cc2cn(CC3CC3)c3cccc(c23)[C@H](CC(C)C)N1,?,-16%[70.6 µM],50µM*,i
Cn1ncc2c(C(=O)NCc3ccc(F)c(F)c3)cc(C(C)(C)C)nc21,?,·,56µM*,·
COCCC(=O)N1CCc2c(n(Cc3ccc(OC)cc3)n(Cc3ccccc3)c2=O)C1,?,4%[70.6 µM],i,i
CNC(=O)[C@@H]1[C@@H](OC(N)=O)C(=O)N(C)C12CCN(C(=O)c1ccccc1OC(F)(F)F)CC2,?,·,-25%,·
Clc1cc(NCC2CCCCCC2)n2nccc2n1,32µM*,-28%[70.6 µM],?,i
CN1CCCN(S(=O)(=O)c2ccc3c(c2)OCCO3)c2ccccc21,?,-13%,32µM*,i
COCCNC(=O)[C@H]1C[C@H](Oc2ccccc2)CN1C(=O)c1cccc(OC)c1,4%,-4%,i,i
Cc1cc(C)cc(NC(=O)c2cc3n(n2)CC(c2ccc4c(c2)OCO4)OC3)c1 (centres undefined),?,-19%,89µM*,i
Cc1ccc(C2Cn3nnc(-c4nc(-c5cccnc5)no4)c3CO2)c(C)c1 (centres undefined),16µM*,-6%,?,i
Cc1ccccc1-c1[nH]nc2ncc(-c3cccnc3)nc12,?,-5%[70.6 µM],?,i
COc1ccc(C(=O)N2CCN(C(=O)c3nnn4c3COC(c3ccc(F)cc3)C4)CC2)cc1 (centres undefined),?,-16%,?,i
CCC1Oc2ccc(NC(=O)c3ccc4c(c3)OCO4)cc2CN(Cc2ccccc2)C1=O (centres undefined),-26%,-2%,89µM*,i
CCN1c2cc(C(=O)NCc3cccc(C)c3)ccc2C(=O)N2CCCCCC21 (centres undefined),?,-1%,?,i
O=C(NCc1ccccn1)c1ccc2nnc(C3CCCC3)n2c1,-10%[138 µM],·,2%[172 µM],·
Cc1c(C#N)c2ccccc2n1CC(=O)NC1CCOC2(CCOCC2)C1 (centres undefined),-1%,2%,-12%,i
O=C(NC1CCN(c2cc(-c3ccc(F)cc3)[nH]n2)CC1)c1ccc(OC(F)(F)F)cc1,28µM*,-20%,20µM*,i
O=C(NCc1ccccn1)C1CN(C2CCCC2)C(=O)N1 (centres undefined),-2%[138 µM],·,i,·
CCN1CCC2(CC1)Cc1ccccc1CN(S(=O)(=O)c1ccccc1)C2,32µM*,·,-24%,·
SMILES,3T3 cytotox,NPR1 antag,HEK cytotox,FLuc inh
COc1cncc(CN2CCc3ncc(C(=O)Nc4ccccc4)n3CC2)c1,?,-2%[70.6 µM],i,i
CC(C)c1noc(-c2ccn3c(CNC(=O)c4ccc(N(C)C)cc4)nnc3c2)n1,-12%,0%,1%,i
COc1cccc(-c2cc(C3CCN(C(=O)Nc4ccccc4OC)CC3)[nH]n2)c1,?,-15%,32µM*,i
CN(C)CCN(C)C(=O)c1cc(-c2ccccc2F)cc2c1OCCN2Cc1cccnc1,?,-3%,79µM*,i
CC(=O)c1cccc(NC(=O)O[C@@H]2CO[C@H]3[C@@H]2OC[C@@H]3Nc2nccc(-c3cccc(F)c3)n2)c1,?,?,35µM*,?
O=C(CN1CCOCC1)N1CC(F)(F)C[C@H]1c1nc(C2CC2)no1,i,4%,5%,i
COc1ccc(CN[C@@H]2C=C[C@@H](c3c(C)nn(-c4ccccc4)c3C)C2)cc1,50µM*,-19%[70.6 µM],28µM*,?
CCC(=O)N(C1CCOCC1)C1CCN(Cc2ccc(C)cc2C)CC1,-8%,-2%,-7%,i
O=C(NCCc1ccc(F)cc1)C1CCCN(Cc2cccc(-c3ccc(F)cc3F)c2)C1 (centres undefined),?,·,40µM*,·
O=C(Nc1ccc(Cl)cc1Cl)N1CCc2[nH]c3ccc(F)cc3c2C1,?,-17%,?,i
COC(=O)[C@@H]1Cc2c([nH]c3ccccc23)[C@H]2C[C@@H](NC[C@H]3CCCO3)C[C@@H](c3ccccc3F)N21,79µM*,5%,79µM*,i
O=C(N[C@H]1[C@H](O)[C@H](O)C[C@@H]1c1ccc(C(F)(F)F)cc1)c1ccc2c(c1)OCCO2,100µM*,0%[70.6 µM],?,?
Cn1ccc(NC(=O)c2ccc3c(c2)NC(C)(COc2ccccc2)CO3)n1 (centres undefined),?,?,100µM*,?
CC(C)c1noc([C@@H]2Cc3nc[nH]c3CN2C(=O)Nc2ccc(Cl)cc2)n1,89µM*,-3%[70.6 µM],100µM*,i
COC1CCN(CC2CCCCCN2C(=O)Nc2ccc3c(c2)OCCO3)CC1 (centres undefined),-3%,0%,2%,18µM*
CCC1(CC)CC1C(=O)N1CCc2onc(-c3cccc(F)c3)c2C1 (centres undefined),?,-26%,45µM*,i
CCn1cnnc1-c1nn(C)c2c1CN(C(=O)CN1CCCCCC1)CC2,-10%,-1%,i,i
COCCn1c(=O)n([C@H]2CCCN(C(=O)c3nn(C)c4ccccc34)C2)c2ncccc21,-23%,10%,?,i
Cc1cn2nnc(C(=O)N3CCC(C(=O)Nc4cccc(F)c4)CC3)c2c(=O)[nH]1,-9%,21%,3%,i
COc1ccc(C(=O)NC2CCCN(c3ccnc4ccnn34)C2)cc1 (centres undefined),?,·,32µM*,·
Cc1cccc(-c2noc([C@@H]3Cc4nc[nH]c4CN3C(=O)C3CCCCC3)n2)c1,?,-1%[70.6 µM],?,56µM*
COc1ccc(-c2ccnc3nc(-c4cccs4)nn23)c(F)c1,2%,2%,-7%,i
COc1ccc(N2CCN(C3CCCN(C(=O)C(C)(C)N)C3)CC2)cc1 (centres undefined),2%,5%,1%,i
